High-throughput results (PubChem)
AmpC nodet inh = AmpC beta-lactamase inhibition, detergent-free assay; AmpC nitrocefin hydrolysis, absorbance 480 nm, no detergent; Potency, µM (highest dose often 28.7 µM), without a hit: at the highest dose activity change, negative = inhibition; 1.8% of 71,000 active; AID 585; note: % of control where 0% means no effect
Target sequence (P00811 whole entry, looked up): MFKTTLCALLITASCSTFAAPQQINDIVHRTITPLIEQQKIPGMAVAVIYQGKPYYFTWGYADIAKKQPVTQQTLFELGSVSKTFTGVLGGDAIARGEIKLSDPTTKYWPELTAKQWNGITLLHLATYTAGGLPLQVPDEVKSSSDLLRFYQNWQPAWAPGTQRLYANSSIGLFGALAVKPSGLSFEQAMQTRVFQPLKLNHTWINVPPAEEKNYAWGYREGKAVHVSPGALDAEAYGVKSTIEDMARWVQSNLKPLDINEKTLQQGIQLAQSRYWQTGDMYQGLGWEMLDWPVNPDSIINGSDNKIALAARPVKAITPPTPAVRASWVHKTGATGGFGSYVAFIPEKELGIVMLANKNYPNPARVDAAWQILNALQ
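Enzyme, pH 7.0 phosphate. Compound titrations were pre-incubated with AmpC for 15 min at room temperature before nitrocefin (stock 800 uM) addition; product formation was recorded at 480 nm every 20 s for 4 min.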
Prx2 Sm inh = blocks S. mansoni peroxiredoxin 2 enzymatic activity; S. mansoni Prx2 activity coupled to TGR/GSH (TGR is thioredoxin glutathione reductase), NADPH fluorescence loss, qHTS; Potency, µM; 0.07% of 65,000 active
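Activity is read as the drop in NADPH fluorescence (365/450 nm), recorded every 30 sec for 8 min after H2O2 addition. Prx2 is coupled to TGR-driven NADPH oxidation through glutathione, in phosphate buffer pH 7.4.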
LT uptake inh = inhibitors of anthrax lethal toxin internalization. Cells, anthrax lethal toxin internalization, FRET ratio (460/530). Potency, µM (highest dose often 40 µM), without a hit: at the top dose activity change, negative = inhibition, hits mostly inhibitors. 0.67% of 70,000 active. AID 912; note: % is set by controls: 0 for no effect and ±100 for the full control effect; nearly all actives have a fitted effect of over 50% in size
AmpC det inh = inhibitors of E. coli AmpC beta-lactamase with detergent | purified AmpC, nitrocefin hydrolysis with detergent | Potency, µM (titrated, usually from 28.7 µM), without a hit: at the highest dose activity change, negative = inhibition | 0.09% of 71,000 active; active = well fitted curve in the direction sought with a large enough effect; inconclusive = small, poorly fitted or top-dose-only effect; note: % is set by controls: 0 for no effect and ±100 for the full control effect
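E. coli AmpC (5.3 nM) in 20 mM phosphate pH 7.0 with 0.01% Triton X-100, preincubated 15 min RT with compound; nitrocefin (2 uL of 800 uM stock) hydrolysis followed by 480 nm absorbance every 20 s over 4 min.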
An asterisk follows results filed as active; ? = inconclusive; / = not tested or not shown; ! = not active in a repeat; [ ] = another dose, or the depositor's remark. The list is not random: actives were taken first. Their share in the collection is about 2.4%. Unless noted, calls come from the whole dose curve. Potency is the fitted concentration of half-maximal effect.

SMILES | AmpC nodet inh | Prx2 Sm inh | LT uptake inh | AmpC det inh
COc1ccc2[nH]cc(CCNc3ncnc4ccc(-c5ccoc5)cc34)c2c1 | -2.8% | >57 | ? | 10.0%
O=C(NCc1ccc2c(c1)OCO2)C1CCCN(S(=O)(=O)c2cccnc2)C1 (stereo unspecified) | 3.98µM*[single pt active] | >57 | -10.5% | 12.2%
CC(CN1CCCCC1)OC(=O)c1ccc2c(c1)OCO2 (stereo unspecified) | -10.1% | >57 | -3.5% | -1.1%
O=C(NCc1ccccc1)c1noc2c1CCCC2 | 2.8% | >57 | 2.4% | -3.0%
CCOC(C)(C)C | -9.9% | / | 2.2% | 8.4%
N#CC1=C2SCN(c3ccccc3)CN2C(=O)CC1c1c(Cl)cccc1Cl (stereo unspecified) | 2.51µM* | / | ? | 7.5%
CCN1CCN(CCCNC(=O)c2cc3cc4ccc(OC)cc4nc3o2)CC1 | 33.6% | >57 | ? | -2.8%
O=C(NCCN1C(=O)C2C3C=CC(C3)C2C1=O)N1CCOCC1 (stereo unspecified) | 3.98µM*[single pt active] | >57 | -6.8% | 11.9%
C=CC[C@@H]1C=C[C@H](O/N=C(\C)CCN2CCc3nc(-c4ccccc4)c(-c4ccccc4)cc3C2)[C@H](CO)O1 | / | / | -0.3%[8 µM] | /
Cc1ccc(C)c2[nH]c(=O)c(CN(CCN3CCCC3)C(=O)Nc3cccc(Cl)c3)cc12 | 98.5% | >57 | 7.94µM* | -2.6%
O=S(=O)(c1ccccc1)N1CCC2(CCCN(c3ccccc3)C2)CC1 | 3.5% | >57 | ? | 0.7%
CN(C)c1ccc(-c2nc(NCc3cccnc3)c3ccccc3n2)cc1 | 16.6% | >57 | ? | -1.3%
Cc1ccc(S(=O)(=O)Nc2cccc(-c3cn4ccsc4n3)c2)cc1 | 6.31µM* | >57 | ? | -1.0%
C=C[C@@H]1CN2CC[C@@H]1C[C@H]2[C@H](O)c1ccnc2ccccc12 | -0.7% | >57 | -12.4% | -2.0%
O=C(NCCCN1CCCCC1)C1(S(=O)(=O)c2ccc(Cl)cc2)CC1 | 3.98µM*[single pt active] | >57 | -4.7% | 13.9%
CCN(CC)c1ccc(NC(=O)CC2Oc3ccccc3NC2=O)c(C)c1 (stereo unspecified) | 3.98µM*[single pt active] | >57 | ? | 11.5%
CCNc1ncc2nc(-c3cc(F)cc(F)c3)c(=O)n(Cc3ccc(F)cc3)c2n1 | -6.1% | >11.4 | -14.5% | 1.5%
CN1CCN(c2ncnc3ccc(-c4ccccc4C(F)(F)F)cc23)CC1 | 126.1% | >57 | 12.6µM* | 9.8%
CCOC(=O)CCS(=O)(=O)c1nc(-c2ccccc2)cc(C(F)(F)F)n1 | 16.2% | >57 | ? | 1.1%
CC1=C(C(=O)OC(C)C)C(c2cccs2)n2ncnc2N1 (stereo unspecified) | 3.98µM*[single pt active] | >57 | ? | 12.6%
O=C(O)Cc1nn(Cc2ccc(Br)cc2F)c(=O)c2ccccc12 | 22.9% | >25.6 | ? | -2.6%
CN(C)c1ccc(C(=O)OCC(=O)Nc2ccc(S(N)(=O)=O)cc2)cc1 | 15.8µM*[single pt active] | >57 | 8.7% | -1.5%
O=C(Nc1nccs1)C1CCCN(S(=O)(=O)c2cccnc2)C1 (stereo unspecified) | 3.98µM*[single pt active] | >57 | -0.1% | 11.9%
O=C(OCC(=O)c1cccs1)c1ccc(NC(=O)c2ccco2)cc1 | 15.8µM*[single pt active] | >57 | -6.2% | 8.8%
Cc1ccc2oc(-c3cccc(NC(=O)C4CCCO4)c3)nc2c1 (stereo unspecified) | 112.6% | >57 | 0.0% | -2.0%
SMILES | AmpC nodet inh | Prx2 Sm inh | LT uptake inh | AmpC det inh
CCCS(=O)(=O)N1CCC(C(=O)N2CCN(Cc3ccccc3)CC2)CC1 | 27.8% | >57 | -9.2% | -3.0%
CCCN1CCN(CCCNC(=O)Cn2nc(-c3ccc(Cl)cc3)ccc2=O)CC1 | 2.6% | >57 | ? | -2.3%
CC(C)(C)C(=O)[C@H]([C@@H](c1ccccc1)N1CCOCC1)N1CCOCC1 | 9.3%[5.75 µM] | >57 | 3.2%[8 µM] | -1.8%[5.75 µM]
O=C(NC1CCCc2ccccc21)C1CCC(CNc2c(N3CCOCC3)c(=O)c2=O)CC1 (stereo unspecified) | 3.16µM*[single pt active] | >57 | ? | 10.3%
CC(C)COC(=O)c1nnsc1NC(=O)Nc1ccccc1 | 15.8µM*[single pt active] | >57 | -27.4% | -1.7%
OCCN1CCN(CCCN2c3ccccc3Sc3ccc(Cl)cc32)CC1 | 123.5%[12.8 µM] | >57 | 25.1µM*! | -0.1%[12.8 µM]
CCOC(=O)CC(SP(=S)(OC)OC)C(=O)OCC (stereo unspecified) | ? | / | ? | 6.31µM*
N#Cc1cc2ccccc2nc1SCC(=O)Nc1ccc(S(=O)(=O)N2CCCC2)cc1 | 5.01µM* | >57 | -4.8% | 14.3%
CCCn1cnc2c1c(=O)n(CCCCC(C)=O)c(=O)n2C | -0.8% | >57 | ? | -2.4%
O=C(NC1CCCC1)C1CCCN(S(=O)(=O)c2cccc3cccnc23)C1 (stereo unspecified) | 3.16µM*[single pt active] | >57 | -14.2% | 13.8%
COc1cccc(-c2ccc3ncnc(NCc4cccs4)c3c2)c1 | 6.31µM* | >57 | 12.6µM* | 10µM*
CCN(CC)CCCCn1c(-c2ccccc2)nc2c(NCCOC)nc(C)nc21 | 4.2% | / | -6.9% | 15.1%
COc1cccc(C(=O)Nc2ccc(C)cc2)c1 | -15.1% | >57 | -17.4% | 1.9%
CC(C)CCn1c(SCC#N)nc2c(sc3ccccc32)c1=O | -3.2% | >57 | 8.6% | 4.0%
CC[C@@]1([N+](=O)[O-])C[C@H]2C=C[C@@H]1C2 | -2.6%[5.75 µM] | >57 | -6.5%[8 µM] | -2.6%[5.75 µM]
COc1cc2c(=O)n(Cc3ccco3)c(=O)n(CC(=O)c3cccc(Br)c3)c2cc1OC | 6.31µM* | >57 | -3.7% | ?
O=S(=O)(c1ccccc1)N1CCC2(CCCN(Cc3nccs3)C2)CC1 | 1.9% | >57 | ? | -2.2%
CCCCCCNC(=O)c1c(O)c2ccccc2[nH]c1=O | 12.6µM* | >57 | 21.8% | 2.0%
CC1CCN(CC(C)OC(=O)c2ccc3c(c2)OCCO3)CC1 (stereo unspecified) | 3.98µM*[single pt active] | >57 | -7.2% | 26.6%
O=C(Nc1ccc2c(c1)OCCO2)C1CCCN(S(=O)(=O)c2cccnc2)C1 (stereo unspecified) | 3.98µM*[single pt active] | >57 | ? | 12.5%
Cc1ccc(OCC(=O)Nc2ccc(S(=O)(=O)Nc3onc(C)c3C)cc2)cc1 | 2.3% | >57 | 0.0% | -2.2%
COc1ccc2cc3cc(C(=O)Nc4ccc5c(c4)OCCO5)oc3nc2c1 | 47.8% | >57 | 1µM* | 0.2%
N#Cc1c(-c2ccc(Cl)cc2Cl)nc2n(c1=O)CCS2 | 10µM*[single pt active] | >57 | ? | -0.3%
C=C(C)COc1ccc(-c2[nH]ncc2Oc2cccc(OC)c2)c(O)c1 | 10µM* | ? | ? | 2.5%
O=c1c(O)c(-c2ccc(O)c(O)c2)oc2cc(O)ccc12 | 12.6µM*! | >57 | -12.2% | -2.5%
N[C@H](Cc1cc(I)c(Oc2cc(I)c(O)c(I)c2)c(I)c1)C(=O)O | -18.2%[12.8 µM] | >57 | 4.8%[3.58 µM] | 5.9%[12.8 µM]
CCC(C)[C@@H](NC(=O)OC(C)(C)C)c1nnc(S(=O)(=O)Cc2cccc(C)c2)o1 (stereo partly specified) | 7.94µM* | >57 | ? | 3.98µM*
